FLuc inh-1 = blocks purified firefly luciferase enzyme activity; P08659; purified P. pyralis luciferase, luminescence, biochemical; Potency, µM (highest dose often 115 µM), most hits filed as inhibitors; 2.5% of 76,000 active; also: % is scaled to controls: 0 for no effect and ±100 for the full control effect; nearly all actives have a fitted effect of over 65% in size
Target sequence (P08659 whole entry, looked up): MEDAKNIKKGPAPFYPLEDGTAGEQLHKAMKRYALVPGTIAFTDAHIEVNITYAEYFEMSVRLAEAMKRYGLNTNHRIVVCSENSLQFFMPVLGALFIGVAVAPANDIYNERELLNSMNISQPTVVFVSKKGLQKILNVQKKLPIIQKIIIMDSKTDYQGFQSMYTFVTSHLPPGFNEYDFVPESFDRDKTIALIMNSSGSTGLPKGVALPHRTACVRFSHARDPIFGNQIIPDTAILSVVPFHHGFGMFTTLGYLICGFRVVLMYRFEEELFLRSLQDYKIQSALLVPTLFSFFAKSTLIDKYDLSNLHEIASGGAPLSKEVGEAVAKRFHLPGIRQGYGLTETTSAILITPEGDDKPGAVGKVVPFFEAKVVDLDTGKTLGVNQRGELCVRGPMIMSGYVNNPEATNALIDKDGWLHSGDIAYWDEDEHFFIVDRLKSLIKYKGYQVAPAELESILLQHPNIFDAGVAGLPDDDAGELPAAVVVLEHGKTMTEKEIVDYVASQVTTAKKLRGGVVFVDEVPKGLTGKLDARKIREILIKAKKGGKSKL
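Biochemical qHTS: compound (6-point titration) added to 10uM D-luciferin plus 10uM ATP in Tris acetate pH 7.5 buffer with Mg, Tween-20 and BSA, then purified enzyme at 10nM; light output imaged.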
HEK293 tox = HEK 293 cell cytotoxicity; Potency, µM (doses to about 115 µM), inactives show at the top dose activity change, negative = cytotoxicity, hits mostly inhibitors; 6.6% of 94,000 active; AID 1345083; HEK 293 viability, ATP luminescence (CellTiter-Glo), 48-72 h; also: % is scaled to controls: 0 for no effect and ±100 for the full control effect; nearly all actives have a fitted effect of over 60% in size
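Cells seeded first (HEK 293, 250 cells/well), then compound added by pintool. Incubation ran 48 or 72 hr at 37 degree Celsius. CellTiter-Glo was added and luminescence imaged after 10 min at room temperature.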
SNCA viab count = cell viability loss counter-screen | 0.12% of 150,000 active | HEK-293-SNCA-luc viability, GF-AFC fluorescence, 24 h | Potency, µM (titrated, usually from 57.1 µM), inactives show at the highest dose activity change, negative = cytotoxicity, most hits filed as cytotoxic;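 also: 0% = DMSO-treated cells and -100% = medium-only wells without cells; nearly all actives have a fitted effect of over 30% in size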
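Cytotoxicity counterscreen: after 24 h compound treatment of genome-edited SNCA-luciferase HEK-293 cells, live-cell protease substrate GF-AFC read by fluorescence after 30 min; activity scaled between DMSO (0%) and medium-only (-100%), curves Hill-fitted.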
3T3 cytotox = kills NIH 3T3 cells; NIH 3T3 viability, CellTiter-Glo ATP luminescence, 48-72 h; Potency, µM (doses to about 96.7 µM), without a hit: at the top dose activity change, negative = cytotoxicity, hits mostly inhibitors; 4.3% of 94,000 active; also: % is scaled to controls: 0 for no effect and ±100 for the full control effect; nearly all actives have a fitted effect of over 55% in size
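Viability of NIH 3T3 cells after 48 or 72 hr compound treatment at 37 °C was assessed by CellTiter-Glo, with luminescence imaged following a 10 min room-temperature step.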
hNpr1 antagonist = blocks ANP-stimulated signaling of human Npr1 receptor; P16066; HEK293 hNpr1 GloSensor cGMP, ANP-stimulated luminescence; Potency, µM (highest dose often 46.3 µM), for inactives: at the top dose activity change, negative = inhibition, hits mostly inhibitors; 1.6% of 76,000 active; calls by dose curve; also: % is scaled to controls: 0 for no effect and ±100 for the full control effect; nearly all actives have a fitted effect of over 60% in size
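Compound pre-incubated 30 min at room temperature on GloSensor-loaded HEK293 cells stably carrying hNpr1 and the pGS-40F cGMP biosensor. Stimulation uses hNppA at 0.1 nM final; luminescence is taken at baseline and 20 min post-agonist.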
SNCA expr inh = inhibitors of alpha-synuclein (SNCA) gene expression; HEK-293 SNCA-luciferase knock-in, luminescence, 24 h; Potency, µM (top dose mostly 57.2 µM), without a hit: at the top dose activity change, negative = inhibition, hits mostly inhibitors; 0.17% of 140,000 active; AID 1671194;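 also: plate controls were DMSO cells for no effect and cell-free wells for full effect; nearly all actives have a fitted effect of over 45% in size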
FLuc SDR no ATP = binders stabilizing firefly luciferase, without ATP; shares compounds with FLuc inh-1; Purified FLuc-C-HiBiT, Nano-Glo HiBiT luminescence, no ATP; Potency, µM (top dose mostly 32.7 µM), inactives show at the top dose activation (signal gain), usual class: activators; 7.8% of 1,300 active; also: nearly all actives have a fitted effect of over 55% in size
FLuc SDR ATP = firefly luciferase binding stabilization, ATP added; shares compounds with FLuc inh-1; Potency, µM (series often up to 32.7 µM), for inactives: at the top dose activation (gain of signal), hits mostly activators; purified FLuc-C-HiBiT + ATP, HiBiT complementation luminescence; 8.7% of 1,300 active;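 also: signal reports ligand binding via conformational change of the enzyme rather than luciferase catalysis; % of control where 0% means no effect; nearly all actives have a fitted effect of over 55% in size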
FLuc inh-2 = firefly luciferase enzyme inhibition | shares compounds with FLuc inh-1 | Potency, µM (series often up to 32.7 µM), for inactives: at the highest dose activity change, negative = inhibition, most hits filed as inhibitors | 42% of 1,300 active | purified FLuc-C-HiBiT enzyme, luciferin luminescence | AID 1963320; also: % is scaled to controls: 0 for no effect and ±100 for the full control effect; nearly all actives have a fitted effect of over 70% in size
* = called active by the depositor; i = inactive; ? = inconclusive; / = not tested or not shown; [ ] = another dose, or the depositor's remark. Most compounds without a hit are left out; they make up all but 7.4% or so of the library. Unless noted, calls follow the shape of the dose curve; as a rule, active = well fitted curve in the direction sought with a large enough effect; inconclusive = small, poorly fitted or top-dose-only effect, or another doubt; inactive = no such curve, though single readings can be large; an effect the other way counts as inactive or inconclusive. Potency is read from the fitted curve at half-maximal effect.

SMILES	FLuc inh-1	HEK293 tox	SNCA viab count	3T3 cytotox	hNpr1 antagonist	SNCA expr inh	FLuc SDR no ATP	FLuc SDR ATP	FLuc inh-2
Cc1ccc(-n2ncc3c(N(C)C)ncnc32)cc1Cl	/	/	6.8%	/	/	22.7%	?	?	2.21µM*
CC(C)c1ccc(C(=O)Nc2cccc3cccnc23)cc1	/	/	2.4%	/	/	159.6%	17.5%	12.2%	?
Cc1ccc(NC(=O)C2CCN(C(=O)c3ncn4c3COC(c3ccccc3)C4)CC2)cc1C (stereo not given)	3.98µM*	4.9%	8.0%	i	6.4%	21.9%	13.7%	?	?
COc1ccc(C(=O)N[C@@H]2C=C[C@@H](c3c(C)nn(-c4ccc(C(F)(F)F)cc4)c3C)C2)cc1	i	?	-5.1%	?	1.2%	-9.2%	/	/	/
Cc1ccc(C(=O)NC2CCN(c3cc(-c4ccccc4)[nH]n3)CC2)cc1C	i	-12.1%	3.7%	-17.6%	-20.6%	-18.4%	/	/	/
Cc1ccc(-c2nc(-c3ccccn3)no2)cc1Cl	/	/	/	/	/	/	4.42µM*	?	0.624µM*
O=c1[nH]c(C2CCN(CC3CCCC3)CC2)nc2ccc(F)cc12	i	-13.5%	6.1%	-4.5%	10.7%	?	/	/	/
COc1ccc(O[C@H]2COCCN(C(=O)c3cccnc3)C2)cc1	i	i	1.4%[87.6 µM]	-7.9%[138 µM]	-1.3%[70.6 µM]	17.3%[87.6 µM]	/	/	/
Cc1ccc(C(=O)COC(=O)c2cc(-c3cccs3)nc3ccccc23)cc1	/	/	-2.7%	/	/	24.9%	12.0%	11.0%	?
Cc1ccc(C2Cn3nnc(C(=O)N4CCN(C(=O)c5ccc(Cl)cc5)CC4)c3CO2)cc1 (stereo not given)	i	-5.9%	-4.5%	-6.8%	-3.5%	?	/	/	/
c1ccc(CNc2cc(-c3cc(N4CCCCC4)ncn3)c3cc[nH]c3n2)nc1	7.94µM*	?	6.0%	?	-1.6%	36.7%	24.5%	12.2%	9.89µM*
O=C(NCCC1CCN(C(=O)Nc2cc(F)cc(F)c2)CC1)c1ccc(F)cc1	14.1µM*	?	4.3%	?	-22.5%	49.3%	16.8%	11.4%	-17.7%
COCCCNC(=O)C1CCN(Cc2ccccc2-c2ccccc2F)CC1	/	-21.4%	/	?	/	/	/	/	/
COc1cccc(C(=O)Nc2cccc(OCc3cc(=O)n4c5c(sc4n3)CCCC5)c2)c1	/	/	-4.8%	/	/	36.5%	21.2%	11.0%	?
CC(C)n1cc(-c2cc(C(=O)N3CCC(C)(C)C3)c3ccc(F)cc3n2)cn1	5.01µM*	?	-13.4%	?	-13.1%	18.1%	?	?	4.95µM*
O=C(c1ccccc1OC1CN(Cc2cccc(C(F)(F)F)c2)C1)N1CCOCC1	/	?	-16.8%	?	/	2.9%	/	/	/
O=C1CC(c2ccccc2)N(C(=O)c2ccccn2)CCCCCN1 (stereo not given)	i	i	-5.2%	-4.2%	4.9%	9.3%	/	/	/
Cc1ccc(C(=O)NC2CCCN(c3cc(-c4ccccc4)[nH]n3)C2)cn1 (stereo not given)	?	?	-1.0%	?	-10.4%	-3.0%	/	/	/
C[C@H](C(=O)N(C)CCC#N)C1CC[C@@]2(C)Cc3sc(NC(=O)c4cccn4C)nc3[C@@H](C)[C@@H]2[C@H]1O (stereo not given in full)	5.01µM*	?	4.7%	?	?	?	30.1%	?	7µM*
CCCS(=O)(=O)N1CCCN(C(=O)C2CC2)C(c2ccccc2)CC(=O)NCC1 (stereo not given)	i	-4.5%	7.4%	-24.3%	-15.2%	4.5%	/	/	/
CNC(=O)c1cccc(-c2cnc(Nc3ccc(Cl)cn3)c3c2CCO3)c1	3.16µM*	?	-18.6%[87.6 µM]	?	?	75.3%[87.6 µM]	18.2%[49.3 µM]	16.9%[49.3 µM]	?
CC(C)CCN1CCC(N(C(=O)NCCc2ccccc2)C2CCOCC2)CC1	i	?	-7.6%	-9.4%	-1.6%	0.9%	/	/	/
Cc1c(C(=O)Nc2cccc(-c3nc4ccccc4s3)c2)oc2ccccc12	/	/	4.0%	/	/	54.5%	9.5%	10.0%	-25.7%
CN1Cc2ccc(C(=O)NCCOc3ccccc3)cc2OCC1=O	/	/	/	/	/	/	18.8%[49.3 µM]	?	?
Cc1ccc(NC(=O)CCc2c(C)nc3cc(-c4ccccc4)nn3c2C)cc1F	/	/	13.4%	/	/	?	12.7%	?	?
SMILES	FLuc inh-1	HEK293 tox	SNCA viab count	3T3 cytotox	hNpr1 antagonist	SNCA expr inh	FLuc SDR no ATP	FLuc SDR ATP	FLuc inh-2
O=C(Nc1ccccc1)c1nc2c(o1)CCN(Cc1ccccc1)CC2	1µM*	?	-6.4%[87.6 µM]	?	12.6µM*	-60.2%[87.6 µM]	27.0%[49.3 µM]	?	4.53µM*
Fc1ccc(Nc2nc(-c3ccccc3)no2)cc1	3.16µM*	?	-6.7%	?	?	79.7%	22.3%	18.1%	6.24µM*
COc1ccc(C(=O)Nc2ccc(-c3nc4ccccc4s3)c(Cl)c2)cc1Cl	/	/	22.9%	/	/	41.6%	13.6%	10.9%	-12.0%
Cc1cn(CC(=O)NC2CCOC3(CCOCC3)C2)c(=O)[nH]c1=O (stereo not given)	i	i	4.2%	-10.5%	-4.1%	5.4%	/	/	/
N#Cc1c(-n2ncnc2-c2cccc(Br)c2)sc2c1CCCCC2	/	/	-5.1%	/	/	-1.7%	31.4%	?	3.13µM*
C[C@@H]1O[C@@H](O[C@H]2[C@H](OC(C#N)c3ccc(O)cc3)O[C@H](CO)[C@@H](O)[C@@H]2O)[C@H](O)[C@H](O)[C@H]1O (stereo not given in full)	/	/	0.6%[23.9 µM]	/	/	/	/	/	/
COc1ccc(CN2CCCC23Cc2ccccc2CNC3=O)c(OC)n1 (stereo not given)	/	-14.4%	-0.3%	-11.8%	/	-17.1%	/	/	/
CNC(=O)c1cc(C)nc2onc(C3CCN(C(=O)c4ccccc4F)C3)c12 (stereo not given)	/	-0.3%	/	-23.8%	/	/	/	/	/
Cc1cc(NCCc2cnccn2)nc(-c2ccccc2O)n1	10µM*	?	-13.0%	?	0.3%	232.5%	16.4%	12.6%	-16.7%
C[C@H](C(=O)NCCN1CCOCC1)C1CC[C@@]2(C)Cc3sc(CSc4ccccc4)nc3[C@@H](C)[C@@H]2[C@H]1O (stereo not given in full)	11.2µM*	39.8µM*	1.8%	?	10µM*	20.1%	12.2%	10.6%	?

Source: PubChem BioAssay (National Center for Advancing Translational Sciences (NCATS))
